# According to article PMC5540273 (PLoS ONE, 2017):
# Read-outs that look alike come from different tables or passages of the source.
# Columns and labels:
# SRPK3 = details: concentration: 1 μM, replicates: in singlicate; n = 1
# STK16 = details: concentration: 1 μM, replicates: in singlicate; n = 1
# STK33 = details: concentration: 1 μM, replicates: in singlicate; n = 1
# STK35 = details: concentration: 1 μM, replicates: in singlicate; n = 1
# STK36 = details: concentration: 1 μM, replicates: in singlicate; n = 1
# STK39 = details: concentration: 1 μM, replicates: in singlicate; n = 1
# SYK = details: concentration: 1 μM, replicates: in singlicate; n = 1
# SgK110 = details: concentration: 1 μM, replicates: in singlicate; n = 1
# TAK1 = system: T1, TAK1; details: concentration: 1 μM, replicates: in singlicate; n = 1
# T1 construct: gene MAP3K7
# TAOK1 = details: concentration: 1 μM, replicates: in singlicate; n = 1
# TAOK2 = details: concentration: 1 μM, replicates: in singlicate; n = 1
# TAOK3 = details: concentration: 1 μM, replicates: in singlicate; n = 1
# TBK1 = details: concentration: 1 μM, replicates: in singlicate; n = 1
# TEC = details: concentration: 1 μM, replicates: in singlicate; n = 1
# TESK1 = details: concentration: 1 μM, replicates: in singlicate; n = 1
# TGFBR1 = details: n = 1
# TGFBR2 = details: concentration: 1 μM, replicates: in singlicate; n = 1
# TIE1 = details: concentration: 1 μM, replicates: in singlicate; n = 1
# TIE2 = system: T2, TIE2; details: concentration: 1 μM, replicates: in singlicate; n = 1
# T2 construct: gene TEK
# TLK1 = details: concentration: 1 μM, replicates: in singlicate; n = 1
# [1] = concentration: 1 μM, replicates: in singlicate
# 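Note: KINOMEscan kinase panel screen.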
smiles,measurement,setting,value
O=C(NOCC1CC1)c1ccc(F)c(F)c1Nc1ccc(I)cc1Cl,%Inh,SRPK3,7%
same,%Inh,STK16,0%
same,%Inh,STK33,0%
same,%Inh,STK35,0%
same,%Inh,STK36,0%
same,%Inh,STK39,0%
same,%Inh,SYK,0%
same,%Inh,SgK110,0%
same,%Inh,TAK1,11%
same,%Inh,TAOK1,0%
same,%Inh,TAOK2,0%
same,%Inh,TAOK3,0%
same,%Inh,TBK1,0%
same,%Inh,TEC,0%
same,%Inh,TESK1,4%
same,%Inh,TGFBR1; [1],0%
same,%Inh,TGFBR2,0%
same,%Inh,TIE1,0%
same,%Inh,TIE2,0%
same,%Inh,TLK1,3%
COC(=O)Nc1nc2cc(Oc3ccc(NC(=O)Nc4cc(F)ccc4F)cc3)ccc2[nH]1.Cl [GW701424],%Inh,SRPK3,0%
same,%Inh,STK16,0%
same,%Inh,STK33,0%
same,%Inh,STK35,0%
same,%Inh,STK36,0%
same,%Inh,STK39,7%
same,%Inh,SYK,0%
same,%Inh,SgK110,0%
same,%Inh,TAK1,8%
same,%Inh,TAOK1,0%
same,%Inh,TAOK2,0%
same,%Inh,TAOK3,0%
same,%Inh,TBK1,9%
same,%Inh,TEC,0%
same,%Inh,TESK1,73%
same,%Inh,TGFBR1; [1],27%
same,%Inh,TGFBR2,0%
same,%Inh,TIE1,93.2%
same,%Inh,TIE2,73%
same,%Inh,TLK1,0%
[2H]C([2H])(c1cccc(C(F)(F)F)c1C)n1ccn2c(=O)nc(N3CCOCC3)cc12 [GSK2336394],%Inh,SRPK3,0%
same,%Inh,STK16,0%
same,%Inh,STK33,0%
same,%Inh,STK35,0%
same,%Inh,STK36,0%
same,%Inh,STK39,1%
same,%Inh,SYK,42%
same,%Inh,SgK110,0%
same,%Inh,TAK1,0%
same,%Inh,TAOK1,0%
same,%Inh,TAOK2,0%
same,%Inh,TAOK3,0%
same,%Inh,TBK1,10%
same,%Inh,TEC,0%
same,%Inh,TESK1,26%
same,%Inh,TGFBR1; [1],5%
same,%Inh,TGFBR2,32%
same,%Inh,TIE1,11%
same,%Inh,TIE2,0%
same,%Inh,TLK1,0%
O=C(Nc1cccc(-c2nn3ncccc3c2-c2ccnc(Nc3cccc(C(F)(F)F)c3)n2)c1)c1c(F)cccc1F [GSK299495],%Inh,SRPK3,0%
same,%Inh,STK16,3%
same,%Inh,STK33,0%
same,%Inh,STK35,54%
same,%Inh,STK36,99%
same,%Inh,STK39,15%
same,%Inh,SYK,68%
same,%Inh,SgK110,0%
same,%Inh,TAK1,0%
same,%Inh,TAOK1,44%
same,%Inh,TAOK2,41%
same,%Inh,TAOK3,63%
same,%Inh,TBK1,6%
same,%Inh,TEC,96.8%
same,%Inh,TESK1,15%
same,%Inh,TGFBR1; [1],8%
same,%Inh,TGFBR2,1%
same,%Inh,TIE1,10%
same,%Inh,TIE2,0%
same,%Inh,TLK1,0%
CCn1cnc2c(N)ncnc21 [GW345098],%Inh,SRPK3,18%
same,%Inh,STK16,12%
same,%Inh,STK33,10%
same,%Inh,STK35,0%
same,%Inh,STK36,5%
same,%Inh,STK39,0%
same,%Inh,SYK,3%
same,%Inh,SgK110,0%
same,%Inh,TAK1,4%
same,%Inh,TAOK1,16%
same,%Inh,TAOK2,4%
same,%Inh,TAOK3,0%
same,%Inh,TBK1,39%
same,%Inh,TEC,11%
same,%Inh,TESK1,4%
same,%Inh,TGFBR1; [1],0%
same,%Inh,TGFBR2,12%
same,%Inh,TIE1,6%
same,%Inh,TIE2,2%
same,%Inh,TLK1,22%
CC(C)(C)n1cnc2c(N)ncnc21 [SKF-97359],%Inh,SRPK3,0%
same,%Inh,STK16,0%
same,%Inh,STK33,0%
same,%Inh,STK35,0%
same,%Inh,STK36,0%
same,%Inh,STK39,0%
same,%Inh,SYK,0%
same,%Inh,SgK110,85%
same,%Inh,TAK1,22%
same,%Inh,TAOK1,0%
same,%Inh,TAOK2,0%
same,%Inh,TAOK3,0%
same,%Inh,TBK1,19%
same,%Inh,TEC,0%
same,%Inh,TESK1,0%
same,%Inh,TGFBR1; [1],30%
same,%Inh,TGFBR2,0%
same,%Inh,TIE1,0%
same,%Inh,TIE2,17%
same,%Inh,TLK1,67%
CC(C)Oc1ccc2c(-c3ccnc(Nc4ccc(N5CCN(C)CC5)cc4)n3)cnn2n1 [GW696155],%Inh,SRPK3,79%
same,%Inh,STK16,98.8%
same,%Inh,STK33,81%
same,%Inh,STK35,45%
same,%Inh,STK36,70%
same,%Inh,STK39,89%
same,%Inh,SYK,10%
same,%Inh,SgK110,29%
same,%Inh,TAK1,56%
same,%Inh,TAOK1,76%
same,%Inh,TAOK2,79%
same,%Inh,TAOK3,70%
same,%Inh,TBK1,97.9%
same,%Inh,TEC,0%
same,%Inh,TESK1,12%
same,%Inh,TGFBR1; [1],29%
same,%Inh,TGFBR2,35%
same,%Inh,TIE1,80%
same,%Inh,TIE2,0%
same,%Inh,TLK1,95.3%
N#Cc1c(N2CCOCC2)sc(-c2ccn[nH]2)c1-c1ccc(Cl)cc1,%Inh,SRPK3,0%
same,%Inh,STK16,33%
same,%Inh,STK33,10%
same,%Inh,STK35,0%
same,%Inh,STK36,0%
same,%Inh,STK39,17%
same,%Inh,SYK,16%
same,%Inh,SgK110,0%
same,%Inh,TAK1,14%
same,%Inh,TAOK1,0%
same,%Inh,TAOK2,0%
same,%Inh,TAOK3,0%
same,%Inh,TBK1,12%
same,%Inh,TEC,12%
same,%Inh,TESK1,0%
same,%Inh,TGFBR1; [1],19%
same,%Inh,TGFBR2,0%
same,%Inh,TIE1,0%
same,%Inh,TIE2,5%
same,%Inh,TLK1,11%
COc1cc2ncn(-c3cc(OCc4sccc4Cl)c(C(N)=O)s3)c2cc1OC [GSK448459],%Inh,SRPK3,3%
same,%Inh,STK16,21%
same,%Inh,STK33,0%
same,%Inh,STK35,0%
same,%Inh,STK36,0%
same,%Inh,STK39,0%
same,%Inh,SYK,23%
same,%Inh,SgK110,0%
same,%Inh,TAK1,0%
same,%Inh,TAOK1,0%
same,%Inh,TAOK2,0%
same,%Inh,TAOK3,0%
same,%Inh,TBK1,15%
same,%Inh,TEC,5%
same,%Inh,TESK1,0%
same,%Inh,TGFBR1; [1],11%
same,%Inh,TGFBR2,0%
same,%Inh,TIE1,36%
same,%Inh,TIE2,0%
same,%Inh,TLK1,0%
c1ccc(-c2n[nH]cc2-c2ccnc3ccccc23)nc1 [GW271431],%Inh,SRPK3,0%
same,%Inh,STK16,18%
same,%Inh,STK33,8%
same,%Inh,STK35,19%
same,%Inh,STK36,0%
same,%Inh,STK39,0%
same,%Inh,SYK,44%
same,%Inh,SgK110,0%
same,%Inh,TAK1,50%
same,%Inh,TAOK1,0%
same,%Inh,TAOK2,0%
same,%Inh,TAOK3,0%
same,%Inh,TBK1,12%
same,%Inh,TEC,0%
same,%Inh,TESK1,20%
same,%Inh,TGFBR1; 1 µM,90.1%
same,%Inh,TGFBR2,72%
same,%Inh,TIE1,3%
same,%Inh,TIE2,0%
same,%Inh,TLK1,2%
